# In PubChem BioAssay AID1565 (Sanford-Burnham Center for Chemical Genomics, 2009):
# Screen size: about 290,000 compounds; about 3,200 (1.1%) were called active. Only a selection was taken, and actives are over-represented in it overall. A number with no mark means an inactive call. Rule as the data show it: active = inhibition above about 60%; inactive = the rest.
# Biological target: Phosphoethanolamine/phosphocholine phosphatase (Homo sapiens) (UniProt Q8TCT1)
# Assay: PubChem AID 1565
# Settings: recombinant PHOSPHO1, absorbance phosphatase assay; at 13.3 µM; active compounds read high
# Phosphoethanolamine/phosphocholine phosphatase (Homo sapiens), sequence (Q8TCT1 whole entry, looked up): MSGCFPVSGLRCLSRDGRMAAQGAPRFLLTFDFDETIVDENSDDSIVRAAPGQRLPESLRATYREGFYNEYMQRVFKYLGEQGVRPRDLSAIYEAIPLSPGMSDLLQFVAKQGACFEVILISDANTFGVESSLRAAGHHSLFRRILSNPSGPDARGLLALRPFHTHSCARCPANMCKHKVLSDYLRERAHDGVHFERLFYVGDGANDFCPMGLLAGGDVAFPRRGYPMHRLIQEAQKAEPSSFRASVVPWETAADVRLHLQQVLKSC
row,Compound,inhibition
1,Cc1ccccc1-c1n[nH]c(=S)n1/N=C/c1ccc(-c2ccccc2Br)o1,-60.1%
2,Cc1cccc(-c2noc(-c3ccc(F)cc3)n2)c1,-3.7%
3,O=S(=O)(/C=C/c1ccccc1)N1CCNCC1,37%
4,Cc1ccc(C(=O)CSc2nnc(Cn3nnc4ccccc43)n2C)cc1,-7.4%
5,S=c1[nH]nc(-c2ccc(Cl)cc2)n1CC1CCCO1 (stereo not drawn),90.4% (active)
6,COc1ccc(O)c(/C=N/N=C/c2cccc([N+](=O)[O-])c2)c1,4.2%
7,COc1ccc(Cc2nnc(SCC(=O)c3cccc([N+](=O)[O-])c3)n2C)cc1,76.3% (active)
8,COC(=O)c1sc(=S)n(-c2ccc(Cl)cc2)c1C,-2.1%
9,Cc1ccc(CNC(=O)C2(C(F)(F)F)C/C(=C\Cc3ccccc3)CCCO2)o1 (stereo not drawn),-1.7%
10,O=C(CSc1nnc(-c2cccs2)n1-c1ccccc1)N1CCN(C(=O)c2ccco2)CC1,89.7% (active)
11,COc1cccc(C(=O)N2CCC(n3nccc3NC(=O)C3CCOC3)CC2)c1 (stereo not drawn),40.8%
12,Cc1cc2ccccc2n2c(SCC(=O)N3CCN(C(=O)c4ccco4)CC3)nnc12,3.7%
13,O=S1(=O)N=C(N(CCO)/N=C/c2ccccc2F)c2ccccc21,28.4%
14,O=C(N/N=C/c1cccc(OCc2ccccc2)c1)c1ccc(Br)o1,41.4%
15,CCc1ccc(N(C(=O)c2csnn2)C(C(=O)NC2CCCCC2)c2ccncc2)cc1 (stereo not drawn),41.6%
16,O=C(c1cccc([N+](=O)[O-])c1)N1CCN(Cc2ccccc2)CC1,18.4%
17,COc1ccc(-c2nnc(NC(=O)CS(=O)(=O)c3ccc(Cl)cc3)o2)c(OC)c1,46.9%
18,CCCCSc1nnc(-c2ccc(C)cc2)o1,1.3%
19,Cc1cc(CNC(=O)c2cccc([N+](=O)[O-])c2)c2ccccc2n1,-3%
20,O=C(Nc1ccccc1)N1CCN(C(=O)Nc2ccccc2)CC1,15.9%
21,CCC(C)(C)NC(=O)CN(C(=O)CCC(=O)Nc1nccs1)c1ccc2c(c1)OCO2,28%
22,CCOC(=O)Cc1csc(SCc2cc(=O)oc3cc(O)ccc23)n1,-13.2%
23,CCOc1ccc2c(c1)c(=O)c(S(=O)(=O)c1ccc(C)cc1)cn2CC,47.5%
24,CNC(=O)c1ccc(NC(=O)c2cccc(C(F)(F)F)c2)cc1,47.6%

row,Compound,inhibition
1,O=S(=O)(NC(=S)Nc1ccccc1)c1ccc(F)cc1,-122%
2,Cc1ccccc1Cn1c2ccccc2c2cnn(CC(=O)NCc3ccco3)c(=O)c21,60.8% (active)
3,COCc1cc(=O)oc2cc(NS(=O)(=O)c3ccc(C)cc3)ccc12,22.5%
4,COC(=O)[C@@H](Cc1ccccc1)NC(=O)NCCc1ccccc1,34%
5,COc1ccc(OC)c(NC(=O)Cc2cccs2)c1,3.8%
6,CCOC(=O)c1cc(S(=O)(=O)NCCc2ccc(OC)c(OC)c2)cn1C,69.7% (active)
7,N=c1c2c3c(sc2ncn1N)CCCC3,24.8%
8,COc1cc(NC(=O)C2CC(c3ccccc3O)=NO2)c(OC)cc1Cl (stereo not drawn),24.3%
9,O=C1CC(N2CCN(c3ccc(F)cc3)CC2)C(=O)N1c1ccccc1 (stereo not drawn),-16.5%
10,COc1cc(/C=N/N2CCN(c3ccccc3)CC2)ccc1OC(C)=O,13.8%
11,O=C(CSc1nc(Nc2ccccc2)nc(N2CCOCC2)n1)Nc1cc(Cl)ccc1O,61% (active)
12,O=C(c1ccc(S(=O)(=O)N2CCOCC2)cc1)N1CCN(c2ccccc2)CC1,7.1%
13,Cc1c2cnn(CC(=O)NCc3ccccn3)c(=O)c2c(C)n1Cc1ccc(Cl)cc1,-9%
14,COc1cccc(NC(C)=[N+](C)CCNS(=O)(=O)c2ccc(Cl)cc2)c1,-9%
15,CCCCNC(=O)CSc1nnc(-c2ccco2)n1C,4.7%
16,Cc1ccnc(NC(=O)C(C)N2C(=O)c3ccccc3C2=O)c1 (stereo not drawn),60% (active)
17,O=C(C1CC1)N1N=C(c2ccc(Br)cc2)CC1(O)C(F)(F)F (stereo not drawn),15.6%
18,CN(C)S(=O)(=O)c1ccc(C(=O)NCC(C)(C)N2CCOCC2)cc1,34.7%
19,COCc1ccc(CN2CCC(Oc3ccc(C(=O)NCc4ccccn4)cc3)CC2)o1,61% (active)
20,O=C(CSc1nnc2c(n1)[nH]c1ccccc12)NC1CCCCC1,3.6%
21,FC(F)(F)c1cccc(Cc2noc(CN3CCC(N4CCCCC4)CC3)n2)c1,51.8%
22,O=C(O)CSCC(=O)Nc1cccc(C(F)(F)F)c1,61.5% (active)
23,COc1ccc(CCNS(=O)(=O)c2ccc(F)cc2)cc1OC,-6.8%
24,Cc1ncn(C23CC4CC(CC(O)(C4)C2)C3)n1,12.9%
